# Measured values from ChEMBL document CHEMBL3988442, “University of Dundee, Small-Polar-MMV Screening Library” (2021).
# The campaign covered roughly 48,000 compounds. About 13,000 (27%) showed an effect of 50% or more. The list shows a part of the results.
# Test system: Wolbachia pipientis
# Test: Anti-Wolbachia Cell-Based Screen
# Type: functional
# Design: scale not given: in the data most compounds retested in dose-response had high values
# Conditions: 5 µM
row,Compound,Percent Effect [%]
1,CCCc1nnc(N2CCCC(c3nnc(Cn4ccnc4)n3C)C2)s1 (stereo not given),0.1518
2,COc1ccc(C2CCCN2c2nnc(C)s2)c(OC)c1 (stereo not given),6.611
3,O=C(CN1C[C@H]2C[C@H](OCc3ccccc3)C[C@H]2C1)N1CCOCC1,120.8
4,CCCc1nc(C(=O)NCc2cccnc2-n2cncn2)cs1,-5.546
5,CC(C)c1ncncc1C(=O)N1CCN(Cc2ccccn2)CC1,108.4
6,CN(Cc1ccc(C(=O)Nc2sccc2C#N)cc1)Cc1ccno1,-5.875
7,C[C@@H]1CN(CCOCc2ccccc2)CC[C@@]1(O)C1CCC1,-4.959
8,O=C(NC1CCS(=O)(=O)C1)c1ccc(-c2ccc(F)cc2)s1 (stereo not given),1.727
9,O=c1[nH][nH]cc1-c1ccnc(NCCN2CCCCC2)n1,112.5
10,CCOC(=O)CC1CCCCN1C(=O)c1cc(C)oc1C (stereo not given),1.644
11,CN(C)CCn1ccc2cc(NC(=O)NCc3ncnn3C)ccc21,9.223
12,CN(C)C1(C(=O)NC2CCC(Oc3ccccc3C#N)CC2)CCC1 (stereo not given),-18.62
13,Cc1cc(C(=O)N2CCCC(n3cccn3)C2)c(C)n1C1CC1 (stereo not given),121.6
14,CC(C)OCCN1CCC(Nc2nccnc2C#N)CC1,120.8
15,COC1CCN(S(=O)(=O)N2CC(c3ccccc3)C(C)(C)C2)CC1 (stereo not given),17.09
16,O=C(c1ccsc1)N1C[C@H](N2CCOCC2)[C@@H]2OCCC[C@@H]21,0.7214
17,C[C@@H](NC(=O)c1cnccn1)c1c(-c2ccc(Cl)cc2)noc1C(=O)O.Cl,-1.348
18,O=C1CC(C(=O)Nc2nnc(-c3cccs3)[nH]2)c2ccccc2N1 (stereo not given),-3.979
19,COc1ccc(-c2csc(N)c2C#N)cc1OC,-8.208
20,COCc1cc(NCCc2ccc(F)cc2)n2nccc2n1,-0.9559
21,CCc1ccccc1OCCN(C)C(=O)CN1CCCC1,-0.4334
22,CC(C)c1ccc(-c2nnn(CCNS(C)(=O)=O)n2)cc1,-15.95
23,COCCC(=O)N1CCC2(CC1)CC(c1ccccc1)CN(C)C2 (stereo not given),9.484
24,O=C(C1CCCO1)N1CCC(n2cc(-c3ccc(F)cc3)nn2)CC1 (stereo not given),-2.259
25,N#Cc1ccc(CN2CC3(CCCCN3c3cccnc3)CC2=O)cc1.O=C(O)C(F)(F)F (stereo not given),-4.907

row,Compound,Percent Effect [%]
1,Cc1cnn(CCCNC(=O)NC(C)C(=O)Nc2ccccc2)c1 (stereo not given),105.3
2,O=C1CCCN1CCc1noc(-c2ccsc2)n1,1.002
3,CNS(=O)(=O)CC(=O)N(Cc1c(F)cccc1Cl)C1CC1,-9.118
4,Cc1ccc(S(=O)(=O)N2CCN(CCC(N)=O)CC2)s1,97.05
5,O=c1oc(-c2ccccc2)nn1CN1CCC(N2CCCCC2)CC1,-11.85
6,CC(=O)Nc1ccc(CNC2COc3c2ccc(C)c3C)cc1 (stereo not given),-7.711
7,CC(C)c1nc(N2CC(N3CCCCC3C)C2)c2cnn(C)c2n1 (stereo not given),11.15
8,Nc1nccnc1C(=O)N1CCN(Cc2cccc3ccccc23)CC1,-30.2
9,CN(Cc1ccsc1)C(=O)c1cccc(F)c1,7.751
10,CN(C)C(=O)CO[C@H]1CN(Cc2nccs2)[C@@H]2COC[C@H]12.O=C(O)C(F)(F)F,104.4
11,O=C(O)C(F)(F)F.O=C(c1ccncc1)N1CCC2(CCCN(c3ncc(F)cn3)C2)C1 (stereo not given),105.7
12,CCc1cc(C(C)Nc2nc(-c3cccnc3)nc3c2CNC3)on1 (stereo not given),-7.07
13,O=C(O)c1c[nH]c2cc(NS(=O)(=O)c3cc(F)ccc3Cl)ccc12,93.61
14,Nc1nc2c(c(NCc3nccs3)n1)CCN(CC1CCCC1)CC2,99.65
15,CCC(NC(=O)c1cccc(N2CCCC2=O)c1)c1ccc(OC)cc1 (stereo not given),-14.69
16,CCCc1nnc(NC2CCN(C3CCOCC3)CC2)o1,-6.121
17,C=C(C)CN1CCCC1c1nc(Cc2ccc(F)cc2)no1 (stereo not given),3.064
18,CCOCC(=O)N(C)Cc1nc(C(F)(F)F)cs1,102.1
19,O=C(c1nc(=O)[nH][nH]1)N1CCCCCC1,-25.91
20,CCn1ncnc1CN1CCC(CNC(=O)c2cccc(C)c2)C1 (stereo not given),94.27
21,Cn1cccc1C(=O)N[C@@H]1CN(Cc2cccs2)[C@@H]2COC[C@@H]21.O=C(O)C(F)(F)F,-0.8834
22,Cc1cc(NC2CCN(Cc3ccccn3)CC2)n2nc(C)c(C)c2n1,3.019
23,COCCO[C@H]1COCCN(Cc2ccc(OC)cc2)C1,-5.552
24,Cc1ccc(CN2CCc3onc(C(=O)Nc4cccnc4)c3C2)o1.O=C(O)C(F)(F)F.O=C(O)C(F)(F)F,119.7
25,CC(NCC1CCS(=O)(=O)CC1)c1cccc(OC(F)F)c1 (stereo not given),6.07

row,Compound,Percent Effect [%]
1,CC(C)Nc1oc(-c2ccc(S(=O)(=O)N(C)C)o2)nc1C#N,118.4
2,CCc1nc(C)c(C(=O)N2C[C@H]3CC[C@@H]2CN(S(=O)(=O)N(C)C)C3)s1,8.94
3,Cc1nnc(-c2cccc(C#N)c2)n1C1CCN(C2CC2)C1=O (stereo not given),99.28
4,COc1cc(C)nc(N2CCN(C(=O)COCC(F)(F)F)CC2)n1,-18.67
5,Cc1cccc2c1nc1n2[C@@H](CNC(=O)c2cncnc2)COC1,-4.11
6,COc1cc(C)ccc1OCc1nc(C(=O)N2CCCC2)co1,0.1288
7,Cc1nn(Cc2ccc(C(=O)NCCCN3CCOCC3)o2)c(C)c1Cl,123.2
8,CC1=Nc2c(c(O)nn2C(C)C)C(c2cccnc2)S1 (stereo not given),138.8
9,CC(C)Cc1cc(NC(=O)N2CCC(Oc3cccnc3)C2)n(C)n1 (stereo not given),-4.031
10,CC(C)(C)n1ncc(NCc2ccccc2)c(Cl)c1=O,-16.67
11,O=C(O)CSc1nnc(-c2ccn[nH]2)n1-c1ccccc1Cl,-20.89
12,O=C(Cc1cccc(F)c1)N1CCc2ncnc(NC3CC3)c2CC1.O=C(O)C(F)(F)F,106
13,Cc1ccc(N(C)[C@@H]2CC[C@@H]3CN(C(=O)C4CCOCC4)C[C@@H]32)nn1,186.8
14,O=C(CCN1CCCO1)N1CC[C@@H](CNC(=O)N2CCCC2)[C@H](O)C1,5.965
15,COc1ccc(C(=O)Nc2nncs2)cn1,-3.004
16,CC(=O)Nc1nc(C(=O)N2CCCC2c2noc(C)n2)cs1 (stereo not given),1.192
17,Cc1cnc(CNC(=O)CC2CCc3ccccc32)cn1 (stereo not given),1.8
18,CCc1cc(N2C[C@H](C3CC3)[C@@H](N)C2)nc(N2CCOCC2)n1,-5.197
19,Cc1cc(C(=O)NCCC2CCN(C)CC2)ccc1N(C)S(C)(=O)=O,-18.47
20,Cn1cc(C2CCCN2C(=O)Cn2ccc3ccc(Cl)cc32)cn1 (stereo not given),-41.07
21,COCC(NC(=O)c1ccc[nH]1)c1cccc(C(F)(F)F)c1 (stereo not given),-9.811
22,CN(C)CCN(C)c1nc(CCc2ccccc2)nc2c1cnn2C,4.899
23,O=C1C(N2CCN(c3ccc(O)cc3)CC2)CCN1C1CCOCC1 (stereo not given),-11.86
24,CCc1[nH]c2c(CNC(=O)C3CCC(=O)NC3)cc(C)cc2c1C (stereo not given),-3.367
25,COC(=O)CSCc1nc(-c2ccc(Cl)cc2)no1,-16.66

row,Compound,Percent Effect [%]
1,COc1ccccc1OC1CCN(C(=O)CCCn2ccnc2)CC1,6.898
2,NC(=O)C1(c2cnccn2)CCCN1Cc1ccc(F)c(F)c1 (stereo not given),80.27
3,Cc1cnc2n(c1=O)CC(C(=O)Nc1ccccc1Cl)CS2 (stereo not given),-3.995
4,CCOC(=O)N1CC(=O)N(Cc2cccc(OC)c2OC)CC(O)C1 (stereo not given),107.9
5,COCCN(Cc1ccoc1)C(=O)c1ccccc1Cl,-4.504
6,c1cnnc(-c2noc(CCN3CCCO3)n2)c1,93.6
7,CC(C)COC(C)C(=O)NCc1ccc(N(C)C)cc1 (stereo not given),-1.344
8,CS(=O)(=O)NC[C@H]1OC[C@@H]2CCN(C(=O)c3cccnc3)C[C@@H]21,-2.955
9,CCOCC1CN(S(=O)(=O)c2cccc(C)c2)Cc2nccn2C1 (stereo not given),102.9
10,c1cnnc(N[C@@H]2CC[C@@H]3CN(Cc4ccc5[nH]ccc5c4)C[C@@H]32)c1,53.89
11,CCOC(=O)[C@]12CCCN(Cc3nccs3)C[C@H]1CN(S(C)(=O)=O)C2.O=C(O)C(F)(F)F,-4.113
12,CCNC(=O)NC(=O)CSC(C)c1ccccc1F (stereo not given),-4.407
13,CC(=O)c1cccc(NC(=O)NCCOCC2CC2)c1,4.489
14,O=C(c1cccs1)N1CCc2c(nc(N3CCCCC3)[nH]c2=O)C1,121.5
15,O=C(C1CCCO1)N1CCCn2c(nnc2Cn2cccc2)C1 (stereo not given),-19.79
16,Cc1noc(CN(Cc2ccco2)Cc2cccc3c2OCO3)n1,-16.92
17,O=C(c1ccno1)N1CCOC[C@H](Oc2ccc(C(F)(F)F)cc2)C1,-17.29
18,CN(Cc1cc2n(n1)CCNC2)Cc1cc(-c2ccccn2)no1,-13.42
19,CC(COc1ccccc1F)NC(=O)N[C@@H]1C=C[C@H](CO)C1 (stereo not given in full),-7.056
20,Cc1ccc([C@@H]2CN(C(=O)c3cccnn3)C[C@H]2NC(=O)C2CC2)cc1,2.45
21,O=C(Cn1cccn1)N1CCc2[nH]nc(-c3ccc4c(c3)OCO4)c2C1,1.932
22,Cc1occc1C(=O)N1C[C@H]2CCCC(OCc3cccnc3)[C@H]2C1.O=C(O)C(F)(F)F (stereo not given in full),-5.108
23,Cc1nnc2n1CCN(C(=O)c1cn(-c3ccccc3Cl)nn1)C2,-0.6863
24,CN(C)C(=O)N1CC2(CCN(S(C)(=O)=O)CC2)c2ccccc21,1.836
25,Cc1ccc(OCCCNC(=O)Cc2nc3ncccn3n2)cc1,-3.394
